Measured values from publication PMC7862700, “An all-to-all approach to the identification of sequence-specific readers for epigenetic DNA modifications on cytosine”.

Columns and labels:
Assay in all cases: DAPPL (digital affinity profiling via proximity ligation, sequencing); 10 mM Tris-HCl pH 7.5, 50 mM NaCl, 1 mM DTT, 4% glycerol, room temperature, 30 min; GST-TFs on glutathione beads, 16-mer random dsDNA library, 0.1% formaldehyde crosslink after washing; high values mean tight binding
Conditions in all cases: protein: recombinant; tags: N-terminal GST; dsDNA, one strand shown
[1] = target: T1, FLI1 (Homo sapiens, UniProt Q01543 1-452)
T1 sequence: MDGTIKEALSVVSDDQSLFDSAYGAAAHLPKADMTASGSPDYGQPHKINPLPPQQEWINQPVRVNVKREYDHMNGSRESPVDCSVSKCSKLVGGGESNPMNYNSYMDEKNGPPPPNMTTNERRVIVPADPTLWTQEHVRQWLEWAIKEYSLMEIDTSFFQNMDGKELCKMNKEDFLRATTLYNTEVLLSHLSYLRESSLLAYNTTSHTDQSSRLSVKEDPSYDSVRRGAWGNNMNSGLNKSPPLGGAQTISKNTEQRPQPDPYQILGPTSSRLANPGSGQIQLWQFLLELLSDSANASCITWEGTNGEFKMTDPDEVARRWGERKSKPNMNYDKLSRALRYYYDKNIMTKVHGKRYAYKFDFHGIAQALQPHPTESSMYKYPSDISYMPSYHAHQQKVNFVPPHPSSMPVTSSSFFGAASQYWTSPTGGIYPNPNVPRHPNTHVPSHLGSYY
Outline: (§1)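 Each value of binding signal is a hexamer's read frequency for a factor divided by the same hexamer's frequency in the tag-only sample. Barcoded, bead-captured GST fusions of human transcription factors made in yeast were pooled with that sample and incubated with 200 nmole of a random double-stranded 16-mer DNA library in Tris/NaCl/DTT/glycerol buffer at room temperature for 30 min. Washing, 0.1% formaldehyde crosslinking, proximity ligation, PCR and Illumina NextSeq500 sequencing followed.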

[2] = target: T2, ELK1 (Homo sapiens, UniProt P19419 1-428)
T2 sequence: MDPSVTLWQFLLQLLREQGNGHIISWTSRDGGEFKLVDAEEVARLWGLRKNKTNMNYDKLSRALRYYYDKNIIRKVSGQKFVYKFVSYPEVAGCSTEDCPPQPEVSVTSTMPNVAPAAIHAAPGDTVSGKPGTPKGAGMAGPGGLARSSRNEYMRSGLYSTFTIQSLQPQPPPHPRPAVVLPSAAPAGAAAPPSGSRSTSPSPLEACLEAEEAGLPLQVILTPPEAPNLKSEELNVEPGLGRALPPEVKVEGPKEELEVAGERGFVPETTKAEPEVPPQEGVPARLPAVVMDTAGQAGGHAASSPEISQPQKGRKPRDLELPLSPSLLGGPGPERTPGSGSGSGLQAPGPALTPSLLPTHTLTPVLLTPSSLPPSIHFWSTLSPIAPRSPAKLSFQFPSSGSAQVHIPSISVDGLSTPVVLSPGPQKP
Outline: as §1

[3] = target: T3, GABPA (Homo sapiens, UniProt Q06546 1-454)
T3 sequence: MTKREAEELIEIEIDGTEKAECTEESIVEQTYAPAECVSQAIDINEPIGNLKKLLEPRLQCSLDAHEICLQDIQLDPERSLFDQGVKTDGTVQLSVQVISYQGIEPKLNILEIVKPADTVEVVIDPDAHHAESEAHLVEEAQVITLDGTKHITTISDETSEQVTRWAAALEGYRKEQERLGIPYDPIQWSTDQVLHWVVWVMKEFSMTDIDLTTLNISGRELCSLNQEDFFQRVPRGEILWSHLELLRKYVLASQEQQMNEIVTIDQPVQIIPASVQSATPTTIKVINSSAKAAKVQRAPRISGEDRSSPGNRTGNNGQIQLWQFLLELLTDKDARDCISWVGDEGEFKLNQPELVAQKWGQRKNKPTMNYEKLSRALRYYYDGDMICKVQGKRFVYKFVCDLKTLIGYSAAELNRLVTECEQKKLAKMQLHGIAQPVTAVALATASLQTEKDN
Outline: as §1

[4] = target: T4, ERG (Homo sapiens, UniProt P11308 1-479)
T4 sequence: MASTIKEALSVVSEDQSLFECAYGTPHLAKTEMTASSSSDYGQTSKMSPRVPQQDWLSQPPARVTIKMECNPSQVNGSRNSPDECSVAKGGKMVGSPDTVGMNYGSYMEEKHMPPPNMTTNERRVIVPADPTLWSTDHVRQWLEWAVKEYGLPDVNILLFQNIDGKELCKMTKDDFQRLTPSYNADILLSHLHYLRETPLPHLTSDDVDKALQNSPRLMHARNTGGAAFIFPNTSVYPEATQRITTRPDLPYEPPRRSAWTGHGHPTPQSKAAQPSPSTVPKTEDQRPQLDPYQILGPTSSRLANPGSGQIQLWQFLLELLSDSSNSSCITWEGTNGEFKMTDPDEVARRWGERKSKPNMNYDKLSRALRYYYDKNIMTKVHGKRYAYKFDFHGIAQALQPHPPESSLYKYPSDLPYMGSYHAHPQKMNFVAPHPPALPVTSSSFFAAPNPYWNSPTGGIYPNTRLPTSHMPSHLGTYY
Outline: as §1

[5] = target: ELF1 (Homo sapiens, UniProt P32519 1-619)
Sequence of ELF1 (P32519 whole entry): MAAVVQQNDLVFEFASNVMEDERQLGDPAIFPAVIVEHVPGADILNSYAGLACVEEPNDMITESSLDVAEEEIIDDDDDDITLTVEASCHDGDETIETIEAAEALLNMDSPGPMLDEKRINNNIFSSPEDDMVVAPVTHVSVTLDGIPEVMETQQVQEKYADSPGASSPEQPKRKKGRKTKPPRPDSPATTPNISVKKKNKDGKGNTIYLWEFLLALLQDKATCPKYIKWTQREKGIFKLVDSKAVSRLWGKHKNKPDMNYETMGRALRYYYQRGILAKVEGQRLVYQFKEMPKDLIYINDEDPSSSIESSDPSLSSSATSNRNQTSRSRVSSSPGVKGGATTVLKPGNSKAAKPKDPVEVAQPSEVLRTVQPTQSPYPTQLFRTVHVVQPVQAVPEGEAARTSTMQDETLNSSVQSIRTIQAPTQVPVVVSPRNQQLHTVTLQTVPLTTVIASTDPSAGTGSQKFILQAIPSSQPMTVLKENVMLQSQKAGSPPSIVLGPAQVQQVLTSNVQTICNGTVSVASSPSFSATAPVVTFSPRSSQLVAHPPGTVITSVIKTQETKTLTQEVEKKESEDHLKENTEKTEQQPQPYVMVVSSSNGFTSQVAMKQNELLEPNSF
Outline: as §1

[6] = target: T5, EHF (Homo sapiens, UniProt Q9NZC4 1-300)
T5 sequence: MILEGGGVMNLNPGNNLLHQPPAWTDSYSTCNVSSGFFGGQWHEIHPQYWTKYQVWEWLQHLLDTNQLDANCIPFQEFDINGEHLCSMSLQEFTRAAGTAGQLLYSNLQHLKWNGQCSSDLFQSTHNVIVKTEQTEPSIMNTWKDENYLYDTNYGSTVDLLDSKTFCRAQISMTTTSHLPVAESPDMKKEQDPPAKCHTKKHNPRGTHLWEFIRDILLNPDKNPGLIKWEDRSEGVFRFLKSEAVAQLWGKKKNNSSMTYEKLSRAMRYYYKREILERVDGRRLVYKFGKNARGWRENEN
Outline: as §1

[7] = target: SPI1 (Homo sapiens, UniProt P17947 1-270)
Outline: as §1

[8] = target: SPIB (Homo sapiens, UniProt Q01892 1-262)
Sequence of SPIB (Q01892 whole entry): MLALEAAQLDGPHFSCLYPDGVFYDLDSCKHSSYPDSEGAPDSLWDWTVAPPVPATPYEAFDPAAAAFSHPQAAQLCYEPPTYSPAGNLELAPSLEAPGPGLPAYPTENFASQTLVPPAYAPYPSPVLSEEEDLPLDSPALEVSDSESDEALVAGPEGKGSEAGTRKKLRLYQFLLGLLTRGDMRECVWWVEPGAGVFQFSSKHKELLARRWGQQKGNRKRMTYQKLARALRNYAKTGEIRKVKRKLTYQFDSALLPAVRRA
Outline: as §1

[9] = target: T6, ELK3 (Homo sapiens, UniProt P41970 1-407)
T6 sequence: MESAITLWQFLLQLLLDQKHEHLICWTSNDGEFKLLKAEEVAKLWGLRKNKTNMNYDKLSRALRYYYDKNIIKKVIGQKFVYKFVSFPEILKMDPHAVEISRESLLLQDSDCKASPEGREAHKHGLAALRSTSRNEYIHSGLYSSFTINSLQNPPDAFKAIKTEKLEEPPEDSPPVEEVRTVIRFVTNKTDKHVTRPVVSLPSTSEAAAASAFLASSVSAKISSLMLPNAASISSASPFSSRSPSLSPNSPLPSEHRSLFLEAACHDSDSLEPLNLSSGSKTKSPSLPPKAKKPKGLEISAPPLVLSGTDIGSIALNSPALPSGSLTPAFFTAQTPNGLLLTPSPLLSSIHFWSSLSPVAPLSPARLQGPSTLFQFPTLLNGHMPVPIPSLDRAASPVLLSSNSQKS
Outline: as §1

Row | Sequence | binding signal [1] | binding signal [2] | binding signal [3] | binding signal [4] | binding signal [5] | binding signal [6] | binding signal [7] | binding signal [8] | binding signal [9]
1 | TACACC | 1.16 fold enrichment (6-mer frequency, TF over GST control) | 1.27 fold enrichment (6-mer frequency, TF over GST control) | 1.14 fold enrichment (6-mer frequency, TF over GST control) | 1.27 fold enrichment (6-mer frequency, TF over GST control) | 1.17 fold enrichment (6-mer frequency, TF over GST control) | 1.22 fold enrichment (6-mer frequency, TF over GST control) | 1.1 fold enrichment (6-mer frequency, TF over GST control) | 1.11 fold enrichment (6-mer frequency, TF over GST control) | 1.14 fold enrichment (6-mer frequency, TF over GST control)
2 | CCAACT | 1.26 fold enrichment (6-mer frequency, TF over GST control) | 1.19 fold enrichment (6-mer frequency, TF over GST control) | 1.23 fold enrichment (6-mer frequency, TF over GST control) | 1.26 fold enrichment (6-mer frequency, TF over GST control) | 1.25 fold enrichment (6-mer frequency, TF over GST control) | 1.24 fold enrichment (6-mer frequency, TF over GST control) | 1.14 fold enrichment (6-mer frequency, TF over GST control) | 1.25 fold enrichment (6-mer frequency, TF over GST control) | 1.19 fold enrichment (6-mer frequency, TF over GST control)
3 | AATAGC | 1.17 fold enrichment (6-mer frequency, TF over GST control) | 1.14 fold enrichment (6-mer frequency, TF over GST control) | 1.17 fold enrichment (6-mer frequency, TF over GST control) | 1.12 fold enrichment (6-mer frequency, TF over GST control) | 1.09 fold enrichment (6-mer frequency, TF over GST control) | 1.23 fold enrichment (6-mer frequency, TF over GST control) | 1.15 fold enrichment (6-mer frequency, TF over GST control) | 1.16 fold enrichment (6-mer frequency, TF over GST control) | 1.1 fold enrichment (6-mer frequency, TF over GST control)
4 | TAGCCC | 1.23 fold enrichment (6-mer frequency, TF over GST control) | 1.18 fold enrichment (6-mer frequency, TF over GST control) | 1.12 fold enrichment (6-mer frequency, TF over GST control) | 1.12 fold enrichment (6-mer frequency, TF over GST control) | 1.08 fold enrichment (6-mer frequency, TF over GST control) | 1.21 fold enrichment (6-mer frequency, TF over GST control) | 1.13 fold enrichment (6-mer frequency, TF over GST control) | 1.16 fold enrichment (6-mer frequency, TF over GST control) | 1.24 fold enrichment (6-mer frequency, TF over GST control)
5 | GAACTC | 1.28 fold enrichment (6-mer frequency, TF over GST control) | 1.22 fold enrichment (6-mer frequency, TF over GST control) | 1.31 fold enrichment (6-mer frequency, TF over GST control) | 1.26 fold enrichment (6-mer frequency, TF over GST control) | 1.29 fold enrichment (6-mer frequency, TF over GST control) | 1.28 fold enrichment (6-mer frequency, TF over GST control) | 1.39 fold enrichment (6-mer frequency, TF over GST control) | 1.28 fold enrichment (6-mer frequency, TF over GST control) | 1.33 fold enrichment (6-mer frequency, TF over GST control)
6 | TCTGAA | 1.11 fold enrichment (6-mer frequency, TF over GST control) | 1.22 fold enrichment (6-mer frequency, TF over GST control) | 1.13 fold enrichment (6-mer frequency, TF over GST control) | 1.15 fold enrichment (6-mer frequency, TF over GST control) | 1.18 fold enrichment (6-mer frequency, TF over GST control) | 1.18 fold enrichment (6-mer frequency, TF over GST control) | 1.18 fold enrichment (6-mer frequency, TF over GST control) | 1.26 fold enrichment (6-mer frequency, TF over GST control) | 1.17 fold enrichment (6-mer frequency, TF over GST control)
7 | TTAAAA | 1.19 fold enrichment (6-mer frequency, TF over GST control) | 1.15 fold enrichment (6-mer frequency, TF over GST control) | 1.19 fold enrichment (6-mer frequency, TF over GST control) | 1.15 fold enrichment (6-mer frequency, TF over GST control) | 1.22 fold enrichment (6-mer frequency, TF over GST control) | 1.16 fold enrichment (6-mer frequency, TF over GST control) | 1.33 fold enrichment (6-mer frequency, TF over GST control) | 1.23 fold enrichment (6-mer frequency, TF over GST control) | 1.22 fold enrichment (6-mer frequency, TF over GST control)
